Activity calls are given as the source filed them.
Experiments:
[1] = system: Human papillomavirus type 1a protein E7 (residues 44-93); assay: small molecules binding HPV E7 44-93 – biochemical, small-molecule microarray, residues 44-93, 635 nm fluorescence, primary screen (AID 1108); settings: fluorescence 635 nm, higher = more signal;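 note: E7 fragment applied at 1 µg/mL in TBST for 1 h at 4 C; score combines spot fluorescence with its signal to noise ratio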
[2] = hepatitis C replication reporter changes, two-sided – Huh7 cells, luciferase reporter, HCV replication inhibitor project, primary screen (AID 1109); settings: Huh7 HCV replicon luciferase reporter, 48 h; higher = more signal;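 note: huh7 hepatoma cells harbouring a luciferase neomycin HCV replicon reporter; luciferase luminescence as measure of HCV replicon replication; test concentration not given here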
[3] = biological target: Left-right determination factor 2 (Homo sapiens) (UniProt O00292); assay: small molecules binding LEFTY2 protein – biochemical, small-molecule microarray, 635 nm fluorescence scan, primary screen (AID 1110); settings: higher = more signal
Chain of Left-right determination factor 2 (Homo sapiens) (O00292 whole entry, looked up): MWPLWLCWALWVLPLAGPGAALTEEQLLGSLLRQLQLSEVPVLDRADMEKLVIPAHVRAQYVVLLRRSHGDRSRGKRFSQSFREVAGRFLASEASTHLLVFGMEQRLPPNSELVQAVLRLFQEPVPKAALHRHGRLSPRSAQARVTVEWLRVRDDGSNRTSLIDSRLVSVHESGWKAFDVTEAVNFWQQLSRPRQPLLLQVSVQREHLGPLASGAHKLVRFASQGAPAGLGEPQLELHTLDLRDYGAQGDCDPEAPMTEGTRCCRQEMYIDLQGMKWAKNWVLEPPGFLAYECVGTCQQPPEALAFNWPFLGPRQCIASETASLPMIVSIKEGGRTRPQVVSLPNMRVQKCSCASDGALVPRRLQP

[4] = biological target: Calmodulin-1 (Homo sapiens) (UniProt P0DP23); assay: small molecules binding calmodulin-1 with EGTA – biochemical, small-molecule microarray, Cy5-labelled CALM1, profiling panel (AID 1111); settings: Cy5-CALM1 binding fluorescence, higher = more signal;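 note: labelled calmodulin applied in Tris saline Tween buffer holding calcium plus EGTA and DTT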
[5] = biological target: Calmodulin-1 (Homo sapiens) (UniProt P0DP23); assay: small molecules binding Ca-loaded calmodulin-1 – biochemical, small-molecule microarray, Cy5-labelled CALM1, plus calcium, artefact control for SMM control-protein annotation, profiling panel (AID 1112); settings: Cy5-CALM1 binding fluorescence, higher = more signal;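 note: score merges spot fluorescence with signal to noise from triplicate slides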
[6] = probe aWnt5a binding to arrayed compounds – biochemical, biotinylated probe, 635/667 nm fluorescence, primary screen (AID 1113); settings: small-molecule microarray, higher = more signal;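 note: score merges 667 nm fluorescence intensity with signal-to-noise per printed feature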
[7] = probe aShh binding to arrayed compounds – biochemical, biotinylated probe, 635/667 nm fluorescence, primary screen (AID 1114); settings: small-molecule microarray, higher = more signal;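 note: probe is biotin-labelled aShh protein from a stem cell growth factor screen; measures binding of labelled protein to compounds printed on the slide; score merges feature fluorescence at 667 nm with signal-to-noise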
[8] = probe aNog binding to arrayed compounds – biochemical, biotinylated probe, 635/667 nm fluorescence, primary screen (AID 1115); settings: small-molecule microarray, higher = more signal;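 note: probe is biotinylated aNog protein used at 0.15 µg/mL for 1 h at 4 C; z-score combines 667 nm fluorescence of each spot with its signal to noise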
[9] = biological target: Torsin-1A-interacting protein 1 (Homo sapiens) (UniProt Q5JTV8); assay: compound microarray binding of lysate hLAP1 – cell lysate, small-molecule microarray, COS7 lysate, 635/667 nm fluorescence, primary screen (AID 1116); settings: 635 nm fluorescence, higher = more signal
Chain of Torsin-1A-interacting protein 1 (Homo sapiens) (Q5JTV8 whole entry, looked up): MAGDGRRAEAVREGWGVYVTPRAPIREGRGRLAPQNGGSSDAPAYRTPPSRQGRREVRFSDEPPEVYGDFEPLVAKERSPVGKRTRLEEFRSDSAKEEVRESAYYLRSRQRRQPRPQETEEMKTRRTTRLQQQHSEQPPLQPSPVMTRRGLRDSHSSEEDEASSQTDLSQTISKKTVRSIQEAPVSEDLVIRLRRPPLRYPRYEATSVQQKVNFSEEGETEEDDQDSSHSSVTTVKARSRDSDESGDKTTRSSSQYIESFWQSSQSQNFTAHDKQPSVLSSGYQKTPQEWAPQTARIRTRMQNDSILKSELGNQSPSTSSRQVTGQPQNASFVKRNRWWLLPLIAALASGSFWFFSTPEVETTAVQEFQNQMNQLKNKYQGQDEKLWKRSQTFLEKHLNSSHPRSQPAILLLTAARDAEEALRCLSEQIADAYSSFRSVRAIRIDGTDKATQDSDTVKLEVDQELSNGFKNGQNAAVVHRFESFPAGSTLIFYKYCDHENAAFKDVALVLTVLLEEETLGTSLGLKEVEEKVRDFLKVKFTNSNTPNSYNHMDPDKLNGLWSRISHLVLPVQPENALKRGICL

[10] = biological target: Alpha-bungarotoxin (Bungarus multicinctus) (UniProt P60615); assay: compounds binding labelled alpha-BTX control protein – biochemical, small-molecule microarray, Alexa647 label, 635/667 nm fluorescence, artefact control for SMM control protein annotation, profiling panel (AID 1117); settings: alpha-BTX-A647 binding fluorescence, higher = more signal
Chain of Alpha-bungarotoxin (Bungarus multicinctus) (P60615 whole entry, looked up): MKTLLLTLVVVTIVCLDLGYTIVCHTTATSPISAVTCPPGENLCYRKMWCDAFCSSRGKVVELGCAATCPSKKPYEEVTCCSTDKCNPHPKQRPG

Albumin (Bos taurus) = Albumin (Bos taurus) (UniProt P02769); assay: compounds binding labelled BSA control protein – biochemical, small-molecule microarray, Alexa647 label, 635/667 nm fluorescence, artefact control for SMM control protein annotation, profiling panel (AID 1118); settings: BSA-A647 binding, fluorescence 635 nm, higher = more signal;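 note: score merges 667 nm emission intensity and signal-to-noise per printed compound spot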
Chain of Albumin (Bos taurus) (P02769 whole entry, looked up): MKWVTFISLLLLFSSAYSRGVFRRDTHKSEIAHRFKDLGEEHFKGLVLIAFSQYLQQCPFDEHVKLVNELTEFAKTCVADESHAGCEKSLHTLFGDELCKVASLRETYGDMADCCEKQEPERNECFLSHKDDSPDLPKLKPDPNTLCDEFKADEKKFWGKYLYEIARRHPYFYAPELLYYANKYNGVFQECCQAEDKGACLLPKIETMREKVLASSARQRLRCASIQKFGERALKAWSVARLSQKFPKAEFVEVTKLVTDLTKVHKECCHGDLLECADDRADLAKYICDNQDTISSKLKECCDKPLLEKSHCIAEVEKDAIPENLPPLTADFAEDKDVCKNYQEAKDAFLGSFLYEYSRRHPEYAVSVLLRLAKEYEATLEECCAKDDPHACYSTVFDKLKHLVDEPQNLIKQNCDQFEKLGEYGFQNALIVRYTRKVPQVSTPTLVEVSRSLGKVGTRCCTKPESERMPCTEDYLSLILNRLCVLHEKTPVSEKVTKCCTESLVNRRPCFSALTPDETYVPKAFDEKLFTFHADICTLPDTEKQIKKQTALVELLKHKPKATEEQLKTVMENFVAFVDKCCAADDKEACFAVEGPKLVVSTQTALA

[11] = probe aXIP binding to arrayed compounds – biochemical, NeuroSMM set, 635/667 nm fluorescence, primary screen (AID 1119); settings: small-molecule microarray, higher = more signal, called active from +8 up or from −8 down;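 note: probe is the protein aXip251-270 applied at 1 µg/mL to compound-printed slides; binding of probe to printed compounds measured as 667 nm fluorescence plus signal to noise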
[12] = probe aNOTCH3 binding on compound microarray – biochemical, small-molecule microarray, 635/667 nm fluorescence, primary screen (AID 1120); settings: higher = more signal;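 note: probe is a biotin-tagged antibody raised against NOTCH3 rather than NOTCH3 protein; score merges spot fluorescence near 667 nm with spot signal to noise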
[13] = probe aNOTCH2 binding on compound microarray – biochemical, small-molecule microarray, 635/667 nm fluorescence, primary screen (AID 1121); settings: higher = more signal;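 note: score merges feature fluorescence read at 667 nm with its signal to noise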
[14] = biological target: Carbonic anhydrase 2 (Homo sapiens) (UniProt P00918); assay: compounds binding carbonic anhydrase 2 – biochemical, small-molecule microarray, Alexa647-labelled CAII, profiling panel (AID 1122); settings: CAII-A647 binding fluorescence, higher = more signal
[15] = COS7 lysate on small-molecule microarray, probe aHis, 635 nm (AID 1123); settings: COS7 cell lysate, fluorescence, higher = more signal;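 note: z-score combines 667nm fluorescence intensity with signal-to-noise per printed compound spot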
[16] = probe aLAP1 signal on lysate-treated microarray – cell lysate, small-molecule microarray, COS7 lysate, primary screen (AID 1124); settings: probe aLAP1, fluorescence, higher = more signal;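 note: lysate comes from COS7 cells expressing LAP1 and is applied at 0.3 µg/mL; score merges spot fluorescence near 667 nm with signal-to-noise over triplicate slides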
Sam68 (KHDRBS1) = assay: compounds binding KHDRBS1 protein – biochemical, small-molecule microarray, 635 nm fluorescence, primary screen (AID 1125); settings: higher = more signal;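 note: score merges 667 nm channel intensity with signal to noise over triplicate slides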
[17] = system: Chordin-like protein 2 (CHRDL2); assay: compounds binding chordin-like 2 – biochemical, small-molecule microarray, 635 nm fluorescence, primary screen (AID 1126); settings: fluorescence 635 nm, higher = more signal;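 note: printed compound slides probed with Chrdl2 protein at 4 µg/mL for 1 h at 4 C; score merges 667 nm emission intensity with signal to noise over three replicate slides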
[18] = biological target: Concanavalin-A (Canavalia ensiformis) (UniProt P02866); assay: compounds binding concanavalin A lectin – biochemical, small-molecule microarray, Alexa647 label, 635 nm, artefact control for SMM control protein annotation, primary screen (AID 1127); settings: ConA-A647 binding fluorescence, higher = more signal;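 note: z combines 667 nm emission intensity with signal-to-noise across three replicate slides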
Chain of Concanavalin-A (Canavalia ensiformis) (P02866 whole entry, looked up): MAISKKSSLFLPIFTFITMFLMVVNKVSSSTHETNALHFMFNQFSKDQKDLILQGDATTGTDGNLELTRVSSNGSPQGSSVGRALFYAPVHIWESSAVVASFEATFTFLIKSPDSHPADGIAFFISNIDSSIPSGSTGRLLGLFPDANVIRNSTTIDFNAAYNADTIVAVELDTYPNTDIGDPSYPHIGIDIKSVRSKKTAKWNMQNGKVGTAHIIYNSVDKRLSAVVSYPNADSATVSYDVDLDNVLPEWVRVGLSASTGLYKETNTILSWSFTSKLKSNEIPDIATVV

SMILES	composite z-score [1]	z-score [2]	composite z-score [3]	composite z-score [4]	composite z-score [5]	composite z-score [6]	composite z-score [7]	composite z-score [8]	composite z-score [9]	composite z-score [10]	composite z-score (Albumin (Bos taurus))	composite Z-score [11]	composite z-score [12]	composite z-score [13]	composite z-score [14]	composite z-score [15]	composite z-score [16]	composite z-score (Sam68 (KHDRBS1))	composite z-score [17]	composite z-score [18]
CC(C)N1C(=O)c2ccccc2[C@@H](C(=O)NCCCN(C)C)[C@@H]1c1ccc(CO)cc1	-1	0.19	-0.89	0.341	0.0647	0.026	-0.367	0.707	0.64	0.684	0.955	-0.109 (inactive)	-0.15	0.0364	0.901	0.82	0.0206	0.297	-1.91	0.289
COCCOC(=O)N1C(=O)[C@@]2(c3cc(C#CC4=CCCCC4)ccc31)[C@H](C(=O)N1CCc3cc(OC)c(OC)cc3C1)[C@H]1C(=O)O[C@H](c3ccccc3)[C@H](c3ccccc3)N1[C@@H]2c1ccccc1OCCO	0.899	-1.35	0.546	0.805	0.512	-0.107	-0.153	0.365	0.261	0.917	-0.092	-0.243 (inactive)	-0.068	-0.118	-0.0205	-0.0785	0.498	0.6	1.03	1.07
CCCCC=C[C@@H](NC(=O)c1ccco1)c1ccccc1	-0.244	-0.502	0.0518	1.31	0.137	0.0151	0.356	0.531	-0.153	1.18	0.844	-0.474 (inactive)	-0.0947	-0.0419	-0.406	0.0455	-0.358	-0.708	-0.134	1.01
CC(C)CNC(=O)[C@@]1(c2ccc([N+](=O)[O-])cc2)CC(=O)N(CC23CC4CC(CC(C4)C2)C3)[C@@H]1c1ccc(CO)cc1I	1.39	-3.18	0.539	0.404	-0.111	-0.0587	-0.0685	-0.289	0.798	0.504	-0.0275	0.493 (inactive)	0.54	-0.0001	0.259	2.03	0.451	1.32	0.499	0.974
COC(=O)C[C@H]1O[C@]2(C(=O)N(Cc3ccccc3)c3ccc(NC(C)=O)cc32)[C@@H](C)[C@@H]1[Si](C)(C)c1ccc(OC)cc1	0.866	-2.23	0.104	0.403	-0.352	-0.096	-0.2	0.188	0.538	0.226	0.298	-0.114 (inactive)	0.0485	-0.13	0.269	0.696	0.189	1.31	0.48	0.355
COCCCNC(=O)[C@@]1(C)c2ccccc2C(=O)N(Cc2cc(C(F)(F)F)cc(C(F)(F)F)c2)[C@H]1c1ccc(CO)cc1	1.32	0.261	-1.8	0.0356	0.378	-0.154	-0.0626	0.583	-0.235	1.41	-0.0502	0.318 (inactive)	-0.256	-0.0173	0.74	1.68	-0.066	-0.21	-2.46	0.851
COc1cccc(C(=O)O[C@H]2CC[C@]3(C)C4=C(CCC3C2(C)C)[C@]2(C)CC[C@H]([C@H](C)CCCC(C)C)[C@@]2(C)CC4)c1 (stereo not given in full)	-0.212	0.004	0.359	-0.0348	-0.441	-0.202	-0.138	-0.0689	0.105	0.3	0.111	-0.424 (inactive)	-0.0414	-0.132	0.202	0.279	-0.147	0.166	0.585	0.254
CN(C)C(=O)[C@@]1(CCC(=O)OC(C)(C)C)N=C(c2ccc(OCCCO)cc2)O[C@H]1c1ccccc1	1.49	-1.01	-0.964	1.03	1	0.0733	0.357	0.546	1.41	0.575	0.955	0.58 (inactive)	0.519	-0.0125	0.842	3.16	0.55	0.926	-0.719	0.683
COc1ccc([Si](C)(C)[C@@H]2[C@@H](CCn3cc([C@H](O)c4ccccc4)nn3)O[C@]3(C(=O)N(Cc4ccc(N5C(=O)c6cccc7cccc5c67)cc4)c4ccccc43)[C@H]2C)cc1	0.314	-2.88	-0.556	0.273	0.702	-0.154	-0.0904	-0.131	-0.0215	0.152	0.033	-0.196 (inactive)	-0.13	-0.155	0.403	0.791	0.017	0.268	-0.177	-0.13
CC(C)(C)OC(=O)CC[C@@]1(C(=O)NCCN2CCOCC2)N=C(c2ccc(OCCCO)cc2)O[C@@H]1c1ccccc1	0.925	0.988	0.356	1.59	0.53	0.0095	-0.138	-0.193	0.414	2.08	1.03	-0.548 (inactive)	0.209	0.0129	0.539	1.46	0.275	1.3	-0.0233	1.17
C=C[C@@H](COC(C)=O)N(Cc1ccc([N+](=O)[O-])cc1)S(=O)(=O)c1ccc(Br)cc1	-0.541	-0.365	0.59	0.989	0.729	-0.0597	-0.0709	0.392	0.546	1.78	0.812	0.181 (inactive)	-0.0647	-0.0089	0.448	0.432	0.442	0.573	0.241	1.11

Source: PubChem BioAssay
